Assay outcomes deposited in PubChem by The Scripps Research Institute Molecular Screening Center.
Only a selection was taken, and hits are over-represented in it overall.
TTR transcr act: increases transthyretin transcription; SH-SY5Y TTR promoter Gaussia luciferase, luminescence; 100% = recombinant luciferase protein wells; activation, % at 16.7 µM; 92,000 compounds, 1.3% hits; AID 1117267;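 active = activation above the mean of all tested compounds plus 3 SD, cut at about 9.5% in these data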;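 note: cells exposed to compounds for one day before reading; 0% = median of all test compound wells on the plate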
HuH7 TTR inh: HuH7 TTR transcription inhibition, counter-screen. shares compounds with TTR transcr act. HuH7 TTR promoter-Gaussia luciferase reporter, luminescence. inhibition, % at 16.7 µM. 1,100 compounds, 4% hits. AID 1117279;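 active = average inhibition above the solvent-only control wells' mean plus 3 SD, cut at about 15% in these data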;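 note: 0% = cells with DMSO only and 100% = cells with inhibitor control FD; inhibitors lower well luminescence so higher value means more inhibition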
TTR act confirm: confirmation of human transthyretin transcription activators. AID 1117280. 1,100 tested, under 10 active. shares compounds with TTR transcr act. SHSY5Y TTR promoter Gaussia luciferase, luminescence; 100% = purified Lucia enzyme wells, no cells. activation, % at 16.7 µM;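 active = mean activation above a set limit taken from the earlier primary screen, cut at about 11% in these data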;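 note: 0% = DMSO-treated cells and 100% = recombinant Lucia luciferase without cells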
Active calls of the source: *.

SMILES	TTR transcr act	others
O=C(Cc1cc(=O)[nH][nH]1)N/N=C/c1c(Cl)cccc1Cl	-1
S=C(Nc1ccccc1)OCCN1CCCC12CCC(c1ccccc1)CC2 (stereo not given)	1
O=C(C1CCCCC1)n1ccc2ccc(-c3ccc4ccn(Cc5ccccc5)c4c3)cc21	4
Cc1ccc(C(=O)Nc2c[nH]c(=O)[nH]c2=O)cc1	3
COc1ccc(NC(=O)CCN2C(=O)NC3(CCCC3)C2=O)cc1Cl	2
O=C(Nc1ccc(F)cc1)c1ccccc1NC(=O)C1CCCCC1C(=O)O (stereo not given)	-1
CCn1c(CCNC(=O)c2ccccc2Cl)n[nH]c1=S	22*	HuH7 TTR inh=-5;TTR act confirm=0
CN(CC(=O)N1CCCCCC1)S(=O)(=O)c1ccc(Br)cc1	20*	HuH7 TTR inh=-18;TTR act confirm=0
O=C(CCN1CCOCC1)NCc1ccccc1	1
COC(=O)c1cc(-c2cc3ccccc3o2)c(=O)n2c1CCC2	1
CCCCCn1nnnc1C1(C)CCCC(=O)N1Cc1ccco1 (stereo not given)	1
O=C(Nc1ccc(F)cc1)OCc1cn(Cc2cccc(C(F)(F)F)c2)nn1	-1
COC(=O)[C@]12C[C@H](CC(=O)NCc3cccc(C(F)(F)F)c3)C(=O)N(Cc3ccccc3)C1=C[C@H](COCc1ccccc1)O[C@@H]2C	0
O=C(OCc1cn(Cc2cccc(F)c2F)nn1)N1CCCC1	1
Cc1cc(OCc2cc3c(cc2Cl)OCO3)c2c(C)cc(=O)oc2c1	11*	HuH7 TTR inh=-17;TTR act confirm=1
O=C1OCc2ccc(NC(=O)C3CC3)cc21	21*	HuH7 TTR inh=-6;TTR act confirm=0
CC(C)CC(CCOCCO)NC(=O)OCc1ccccc1[N+](=O)[O-] (stereo not given)	0
CS(=O)(=O)N(CC(=O)N/N=C/c1cc([N+](=O)[O-])ccc1Cl)c1ccccc1	1
O=c1ccc(=O)n(-c2ccccc2)[nH]1	1
O=C(Nc1ccccc1N1CCOCC1)c1ccc2ccccc2c1	-1
COc1cc(C2NC(=O)NC(C)=C2C(=O)OC2CCCC(C)C2)cc(Br)c1O (stereo not given)	11*	HuH7 TTR inh=-12;TTR act confirm=-1
O=C(OCC#CCSc1nnc(-c2cccc3ccccc23)o1)c1ccncc1	-1
O=c1[nH]c2ccccc2nc1NCc1ccccc1	-2
O=C(NCCc1ccccc1)OCc1cn(Cc2c(F)cccc2F)nn1	-1
COc1ccc(Cn2ccc3ccc(-c4ccc5ccn(Cc6ccc(F)cc6)c5c4)cc32)cc1	0
SMILES	TTR transcr act	others
Cc1cccc(C)c1-n1nnnc1C1c2ccccc2OCC(=O)N1Cc1ccc(F)cc1 (stereo not given)	-1
CN(C)c1ccc(Cn2c(=O)n(Cc3ccc(C(=O)NCC4COC4)cc3)c(=O)c3ccccc32)cc1	-1
O=C(NC1CCCc2c1cnn2-c1ccc(F)cc1F)c1cccs1 (stereo not given)	2
O=S(=O)(CC1NCCc2ccccc21)NCc1ccccc1 (stereo not given)	3
COC(=O)[C@@]1(C(C)C)N=C(c2cc(OC)c(OC)c(OC)c2)[C@]2(O1)C(=O)N(Cc1cn(-c3ccccc3)nn1)c1cccc(Cl)c12	-1
CCOC(=O)[C@@]12CCCC=C1N(CCc1ccc(Cl)cc1)C(=O)[C@H]2CC(=O)N1CCSCC1	0
CCOc1ccc(C(NC(C)=O)c2ccc(OC)c(OC)c2)cc1 (stereo not given)	11*	HuH7 TTR inh=-5;TTR act confirm=1
COP(=O)(O)C(COCCC(CC(C)C)NC(=O)OCc1ccccc1[N+](=O)[O-])NC(=O)OCc1ccccc1 (stereo not given)	0
N#Cc1cccc(NC(=O)CCn2ccnc2)c1	2
CC(C)CCN1CCC[C@]2(N[C@H](c3ccccc3)[C@@H]3C(=O)N(Cc4ccccc4)C(=O)[C@@H]32)C1=O	2
CCCC1CCC2(CC1)CCC2OC(=O)Nc1ccccc1OC (stereo not given)	5
COC(=O)[C@]12C[C@H](CC(=O)N3CCCCC3)C(=O)N(Cc3ccco3)C1=C[C@H](C1CCCC1)O[C@@H]2C	0
O=C(CSc1nnc(NC(=O)c2ccco2)s1)Nc1ccc(F)cc1	2
O=C(CSc1cccc[n+]1[O-])Nc1cc2c(cc1Cl)C(=O)c1ccccc1C2=O	-2
N#Cc1cccc(NC(=O)CN2NS(=O)(=O)c3ccccc3C2=O)c1	11*	HuH7 TTR inh=-12;TTR act confirm=-1
O=C(Nc1ccc(F)cc1)OCc1cn(Cc2ccccc2Cl)nn1	1
COC(=O)[C@]12C[C@H](CC(=O)N3CCN(C(=O)c4ccco4)CC3)C(=O)N(Cc3ccco3)C1=C[C@H](C1CCCC1)O[C@@H]2C	0
COc1ccccc1NC(=O)Cc1csc(NC(=O)c2ccccc2)n1	-1
CC(C)(C)[C@H](NC(=O)c1cc(Cl)cc(Cl)c1)C(=O)N1CCC[C@H]1C(=O)N[C@H](C#N)CC(=O)O	1
CC1SC(c2ccccc2Cl)NC1=O (stereo not given)	11*	HuH7 TTR inh=-4;TTR act confirm=0
